Experimental data published in PubChem BioAssay AID1159580 (chemical genetic matrix, 2015).
Where “and” joins values, the source holds several entries; their conditions need not be identical. Equal values may be shown once. About 2,000 (36%) of roughly 5,500 compounds were called active. About 18% were inconclusive and are not listed. Cut-off read from the data, not from the text of the source: active = normalized growth mostly below about 0.91 (no sharp cut-off); inconclusive = no clear call, values can overlap the other calls; inactive = mostly above about 0.92. This is one part of the list.

Experiment: chemical genetic growth profiling, strain panel (AID 1159580);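 note: tested at 20 µM; growth read once vehicle control cultures reached saturation at 30 °C; 1 = growth at the plate median or of vehicle wells; lower values mean less growth of the strain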
Conditions: S. cerevisiae deletion strains, growth OD

Measured: normalized growth

Nc1ccc(N=Nc2ccccc2)c(N)n1
active: locus YAL021C, strain ccr4, hits give low values 0.597 | locus YAL026C, strain drs2, hits give low values 0.262 | locus YAL030W, strain snc1, hits give low values 0.909 | locus YBL061C, strain skt5, hits give low values 0.841 | locus YBR009C, strain hhf1, hits give low values 0.635 | locus YBR021W, strain FUR4, hits give low values 1.16 [resistant] | locus YBR023C, strain chs3, hits give low values 0.764 | locus YBR231C, strain swc5, hits give low values 0.742 | locus YBR279W, strain paf1, hits give low values 0.807 | locus YCL011C, strain gbp2, hits give low values 0.78 | locus YCL016C, strain dcc1, hits give low values 0.739 | locus YCL069W, strain vba3, hits give low values 0.725 | locus YDL192W, strain arf1, hits give low values 0.901 | locus YDR069C, strain doa4, hits give low values 0.846 | locus YDR137W, strain rgp1, hits give low values 0.351 | locus YDR195W, strain ref2 1.61 [resistant] | locus YDR297W, strain sur2, hits give low values 0.828 | locus YDR334W, strain swr1, hits give low values 0.833 | locus YDR335W, strain msn5, hits give low values 0.785 | locus YDR392W, strain spt3, hits give low values 0.6 | locus YEL003W, strain gim4, hits give low values 0.712 | locus YEL061C, strain CIN8 (second series), hits give low values 0.838 | locus YER015W, strain faa2, hits give low values 0.794 | locus YER016W, strain bim1, hits give low values 0.853 | locus YER111C, strain swi4, hits give low values 0.801 | locus YER155C, strain BEM2 (second series), hits give low values 0.226 | locus YFR010W, strain ubp6, hits give low values 0.862 | locus YGL173C, strain kem1, hits give low values 0.668 | locus YGL227W, strain vid30, hits give low values 0.83 | locus YGL240W, strain doc1, hits give low values 0.832 | locus YGL253W, strain hxk2, hits give low values 0.695 | locus YGR135W, strain pre9, hits give low values 0.854 | locus YHR013C, strain ard1, hits give low values 0.573 | locus YHR027C, strain rpn1, hits give low values 0.798 | locus YHR142W, strain chs7, hits give low values 0.543 | locus YJL095W, strain BCK1 (second series), hits give low values 0.478 | locus YJL129C, strain trk1, hits give low values 1.14 [resistant] | locus YJL164C, strain tpk1, hits give low values 0.759 | locus YJL166W, strain qcr8, hits give low values 0.494 | locus YJL187C, strain SWE1, hits give low values 0.727
inactive: locus YAL013W, strain DEP1, hits give low values 0.984 | locus YBR171W, strain sec66, hits give low values 0.96 | locus YBR229C, strain ROT2, hits give low values 1 | locus YCL029C, strain bik1, hits give low values 1.03 | locus YCR088W, strain abp1, hits give low values 0.945 | locus YDL005C, strain med2, hits give low values 1 | locus YDL035C, strain GPR1, hits give low values 0.932 | locus YDL040C, strain nat1, hits give low values 0.978 | locus YDL074C, strain BRE1, hits give low values 0.866 | locus YDL101C, strain DUN1, hits give low values 0.968 | locus YDL134C, strain PPH21, hits give low values 0.999 | locus YDL185W, strain tfp1, hits give low values 0.998 | locus YDR001C, strain nth1, hits give low values 1 | locus YDR101C, strain arx1, hits give low values 0.995 | locus YDR150W, strain NUM1, hits give low values 1.01 | locus YDR159W, strain sac3, hits give low values 0.884 | locus YDR162C, strain NBP2, hits give low values 0.939 | locus YDR318W, strain mcm21, hits give low values 0.951 | locus YDR388W, hits give low values 0.997 | locus YDR502C, strain sam2, hits give low values 0.954 | locus YEL037C, strain rad23, hits give low values 0.922 | locus YEL061C, strain CIN8, hits give low values 0.997 | locus YER110C, hits give low values 1.01 | locus YER155C, strain BEM2, hits give low values 1.03 | locus YER167W, strain BCK2, hits give low values 1.02 | locus YGL078C, strain dbp3, hits give low values 0.937 | locus YGL086W, strain mad1, hits give low values 0.971 | locus YGL167C, strain pmr1, hits give low values 0.977 | locus YGL248W, strain PDE1, hits give low values 0.989 | locus YGR078C, strain PAC10, hits give low values 0.918 | locus YGR229C, strain SMI1, hits give low values 0.996 | locus YGR252W, strain gcn5, hits give low values 0.943 | locus YHR030C, strain SLT2, hits give low values 0.995 and 0.956 | locus YHR079C, strain IRE1 (second series), hits give low values 0.99 | locus YHR079C, strain IRE1, hits give low values 0.965 | locus YHR094C, strain hxt1, hits give low values 1.02 | locus YHR129C, strain ARP1, hits give low values 1.01 | locus YHR200W, strain rpn10, hits give low values 0.983 | locus YIL066C, strain RNR3, hits give low values 0.956 | locus YIL073C, strain SPO22, hits give low values 0.972 | locus YIL125W, strain kgd1, hits give low values 1.02 | locus YIR030C, strain dcg1, hits give low values 1.02 | locus YJL092W, strain hpr5, hits give low values 0.945 | locus YJL095W, strain BCK1, hits give low values 0.833 and 0.952 | locus YJL115W, strain asf1, hits give low values 1.01 | locus YJL134W, strain LCB3, hits give low values 1 | locus YJL154C, strain vps35, hits give low values 0.98 | locus YJL168C, strain set2, hits give low values 1 | locus YJL187C, strain SWE1 (second series), hits give low values 0.961 | locus YJR043C, strain POL32, hits give low values 0.984 | locus YJR066W, strain TOR1, hits give low values 0.91
